According to PubChem BioAssay:
“And” between values parts separate entries of the source, which are not always exact repeats. Equal values may be shown once.

Tests used:
[1] = test system: Botulinum neurotoxin type F light chain protease (Clostridium botulinum); experiment: Botulinum neurotoxin type F light chain protease inhibition, multiplex microsphere flow cytometry, validation set (AID 588459); settings: multiplex microsphere protease substrate cleavage assay, at 10 µM, stronger effect = higher value
[2] = molecular target: Botulinum neurotoxin type A (Clostridium botulinum) (UniProt P0DPI0); experiment: BoNT/A light chain protease inhibitors, biochemical, multiplex microsphere flow cytometry, validation set (AID 588460); settings: at 10 µM, stronger effect = higher value
[3] = molecular target: Lethal factor (Bacillus anthracis) (UniProt P15917); experiment: Lethal factor protease inhibitors, Bacillus anthracis, multiplex microsphere cleavage assay, validation set (AID 588461); settings: flow cytometry, at 10 µM, stronger effect = higher value

Measured: inhibition

CC1=C(/C=C/C(C)=C/C=C/C(C)=C/C(=O)O)C(C)(C)CCC1
inactive: [1] 0.8% | [2] -0.1% | [3] 0.4%

CC(=O)OC1c2c(ccc3ccc(=O)oc23)OC(C)(C)C1OC(=O)CC(C)C (stereo not given)
inactive: [1] -0.2% | [2] -1.5% | [3] -3.2%

C[C@]12CCC3C(CC=C4C[C@@H](O)CC[C@@]43C)C1CCC2[C@]1(C)CCC(=O)O1 (stereo not given in full)
inactive: [1] 0.6% | [2] -0.3% | [3] -5.1%

Nc1c2c(nc3ccccc13)CCCC2
inactive: [1] 5.3% | [2] 1.5% | [3] -0.3%

c1ccc2c(c1)CCOC2CNCCCN1CCCCC1 (stereo not given)
inactive: [1] 0.6% | [2] 1.3% | [3] -8.4%

COc1cc(CO)ccc1OCc1nnnn1-c1ccc(C)cc1
inactive: [1] -0.2% | [2] -1% | [3] -8.2%

CCC(CO)NCCNC(CC)CO (stereo not given)
inactive: [1] 0.2% | [2] 1.5% | [3] -0.2%

O=C(OCC1OC2OC3(CCCCC3)OC2C2OC3(CCCCC3)OC12)c1ccccc1 (stereo not given)
inactive: [1] -3.1% | [2] 2.6% | [3] -2.2%

CC1(C)CC(NCc2ccccc2)CCO1 (stereo not given)
inactive: [1] 9.4% | [2] 5.6% | [3] 1.1%

Cn1c2[n+](c3ccc(Cl)cc3c1=O)Cc1ccccc1-2
inactive: [1] 0.8% | [2] -1% | [3] -7.8%

Cc1cccc(C)c1NC(=O)C1CCCCN1C (stereo not given)
inactive: [1] -3.1% | [2] -0.1% | [3] -7.9%

C[C@]12CC[C@@H]3c4cc(O)c(O)cc4CC[C@H]3[C@@H]1CC[C@@H]2O
inactive: [1] -1% | [2] 1% | [3] -0.8%

COc1ccc(-c2c3c(=O)n(C)c(=O)n(C)c3cn2C2CCCCC2)cc1
inactive: [1] 1.1% | [2] -1.9% | [3] -3.1%

c1ccc(Cn2nnc3cnccc32)cc1
inactive: [1] 3.6% | [2] -0.8% | [3] 1.4%

O=C1c2cccc3cccc(c23)C(=O)N1c1ccccn1
inactive: [1] -2.7% | [2] 0.1% | [3] 1.1%

CCOC(=O)C1C2C=CC3(CN(c4ccc(Cl)c(F)c4)C(=O)C13)O2 (stereo not given)
inactive: [1] 2.9% | [2] -2.3% | [3] 6.8%

O=C(NCc1ccc2c(c1)OCO2)c1ccc2c(c1)OCCO2
inactive: [1] 2% | [2] 0.7% | [3] -0.5%

CC(C)NS(=O)(=O)c1ccc(OCC(=O)Nc2cccc(F)c2)cc1
inactive: [1] -3.9% | [2] -0.3% | [3] -0.8%

O=c1nc2sc3ccccc3n2c(=O)n1-c1ccc(Cl)cc1
inactive: [1] 0.3% | [2] -1.6% | [3] -7.9%

C=C(CC)C(=O)c1ccc(OCC(=O)O)c(Cl)c1Cl
inactive: [1] -6.2% | [2] -2.2% | [3] -10.3%

CCN(CC)Cc1c[nH]c2c(C(=O)OC)cccc12
inactive: [1] -0.7% | [2] 0.3% | [3] 6.7%

COc1ccc(S(=O)(=O)N2CCN(C(=O)COc3ccc4c(C)cc(=O)oc4c3)CC2)cc1
inactive: [1] 2.4% | [2] 0.1% | [3] -0.8%

COc1ccc(-c2c[n+](CC(=O)OC3CC(C)CCC3C(C)C)c3n2CCC3)cc1 (stereo not given)
inactive: [1] 0.9% | [2] 0.1% | [3] -5.8%

Oc1ccc(Oc2ncc(Cl)cc2Cl)cc1
inactive: [1] 1.4% | [2] -0.7% | [3] -2.9%

Cc1nc2cc3ccccc3cc2c(=O)[nH]1
inactive: [1] -2% | [2] 1.5% | [3] 3.7%

Nc1nc2c(ncn2COC(CO)CO)c(=O)[nH]1
inactive: [1] -0.4% | [2] -1.1% | [3] -4.8%

COc1cc(OC)cc(C(C)=O)c1
inactive: [1] -1.9% | [2] -1.3% | [3] -0.1%

C[C@]12CCC(=O)C[C@@H]1CC[C@@H]1[C@@H]2CC[C@]2(C)C=CC[C@@H]12
inactive: [1] 3.9% | [2] 0.7% | [3] -1.3%

COc1cccc(CC(=O)NCC2COc3ccccc3O2)c1OC (stereo not given)
inactive: [1] -2.4% | [2] 0.4% | [3] 0.6%

Cc1ccc(S(=O)(=O)NC(=O)NN2CCCCCC2)cc1
inactive: [1] -4.6% | [2] -1.6% | [3] -4.1%

c1ccc2c(c1)CCCC2C1=NCCN1 (stereo not given)
inactive: [1] 0.7% | [2] 0.9% | [3] 0.6%

O=C(O)c1ccccc1Nc1cccc(C(F)(F)F)c1
inactive: [1] -4.2% | [2] -0.9% | [3] 1.9%

O=c1nc2n(c3c1oc1ccccc13)Cc1ccccc1-2
inactive: [1] 2.1% | [2] 0% | [3] -4.3%

CC1(C)CC(=O)c2cc(O)ccc2O1
inactive: [1] 2% | [2] 0.1% | [3] -2.1%

CC(C)C[C@H](NC(=O)[C@@H]1Cc2ccccc2CN1C(=O)OC(C)(C)C)C(=O)NCC1CCC(C(=O)O)CC1 (stereo not given in full)
inactive: [1] 3% | [2] 0.3% | [3] -3.6%

COc1ccc(NC(=O)C2C(=O)N(CCO)C3(C)CC2c2ccccc2O3)cc1 (stereo not given)
inactive: [1] 0.1% | [2] 1.3% | [3] -1.3%

CCCn1c(=O)c2[nH]c(C3CCCC3)nc2n(CCC)c1=O
inactive: [1] 4.7% | [2] 0.8% | [3] -1.9%

CC(C)C12CN3CC(C(C)C)(CN(C1)C3c1ccccc1)C2O (stereo not given)
inactive: [1] 1.7% | [2] 1.2% | [3] 7%

O=c1ccc2c(o1)/C(=C/C=C(Cl)Cl)CCC2
inactive: [1] -0.9% | [2] -0.6% | [3] -2%

CCCCCCCCNC(C)C(O)c1ccc(SC(C)C)cc1 (stereo not given)
inactive: [1] -4.9% | [2] -1.5% | [3] -9.4%

CNS(=O)(=O)c1ccc(C)cc1
inactive: [1] -3.1% | [2] -0.5% | [3] -3.3%

Cc1ccc(S(=O)(=O)Nc2ccc(S(=O)(=O)Nc3cc(C)nc(C)n3)cc2)cc1
inactive: [1] -1.8% | [2] 0.6% | [3] 0.7%

CC(C)(C)C(=O)Nc1cccc(OC(F)(F)C(F)Cl)c1 (stereo not given)
inactive: [1] 3.3% | [2] 0% | [3] -6%

O=C(/C=C/c1ccccc1)NC(=O)c1ccccc1O
inactive: [1] -4.2% | [2] -1.7% | [3] -5.7%

Nc1ccc(-c2nc3ncccc3o2)c(Cl)c1
inactive: [1] -2.1% | [2] -1.8% | [3] -10.9%

COc1ccc(C2=NOC(COc3ccc4c(C)cc(=O)oc4c3)C2)c(OC)c1 (stereo not given)
inactive: [1] -0.4% | [2] 1.7% | [3] 0%

COc1ccccc1C(=O)N=C1NC(=O)CC2C(=O)NCCN12 (stereo not given)
inactive: [1] -2.8% | [2] -1.5% | [3] -5.2%

COc1ccc(CCN(C)CCCC(C#N)(c2cc(OC)c(OC)c(OC)c2)C(C)C)cc1OC (stereo not given)
inactive: [1] 5.3% | [2] 1.8% | [3] 6.4%

O=C(O)CCCCCCNC(=O)c1cncc(O)c1
inactive: [1] -1.8% | [2] 0.2% | [3] 7.5%

CCN(CC)C(=O)c1sc(NC(=O)c2c(OC)cccc2OC)c(C#N)c1C
inactive: [1] 6% | [2] 2.1% | [3] 3.6%

CCOc1ccc(CC2c3cc(OCC)c(OCC)cc3CCN2C(=O)CN2CCN(C)CC2)cc1OCC (stereo not given)
inactive: [1] -5.9% | [2] -1.4% | [3] 7.9%

O=C(N/C(=C/C=C\c1ccccc1)C(=O)N1CCOCC1)c1ccc(Br)cc1
inactive: [1] 3.8% | [2] 0.6% | [3] -3.6%

COC(=O)c1ccc(=O)n(Cc2ccco2)c1
inactive: [1] 3.3% | [2] -0.2% | [3] 3.8%

NCCc1cnc[nH]1
inactive: [1] 0.7% and 3.1% | [2] -1.5% | [3] 3.7%

N/C(=N\OC(=O)c1cccc(Br)c1)c1ccncc1
inactive: [1] 0.8% | [2] 0.4% | [3] -3.1%

Cc1ccccc1-c1coc2cc(O)ccc2c1=O
inactive: [1] -3.4% | [2] 0.2% | [3] 1.6%

CCCCOC(=O)c1ccc(N)cc1
inactive: [1] 3.6% | [2] -1.1% | [3] 2.2%

O=[N+]([O-])c1ccc2cn[nH]c2c1
inactive: [1] 2.9% | [2] -0.5% | [3] 4%

c1ccc2c3c(c(CN4CCCCC4)cc2c1)COC3
inactive: [1] 5.7% | [2] -1% | [3] 0.6%

O=C(O)CP(=O)(O)O
inactive: [1] 1.3% | [2] 0.3% | [3] -2.7%

CCN(CC)CCNC(=O)c1ccc(NC(C)=O)cc1
inactive: [1] 3.4% and 3.6% | [2] 1.2% and -1.2% | [3] -6.2% and -1.6%

Cn1c2ccc(CC(=O)O)cc2c2cc(CC(=O)O)ccc21
inactive: [1] 2.2% | [2] -0.6% | [3] 7.2%

NC(N)=N/N=C/c1ccc(OS(=O)(=O)c2ccccc2)cc1
inactive: [1] -5.1% | [2] -1.5% | [3] -1.4%

Cc1cccc(N2C(=O)C3C(c4ccccc4)OC4(C(=O)c5ccccc5C4=O)C3C2=O)c1 (stereo not given)
inactive: [1] 4.6% | [2] 1% | [3] -3.5%

COc1cccc2c(=O)c(C/C=C(/C)Cl)c(C)[nH]c12
inactive: [1] 1.2% | [2] -1.6% | [3] 3.4%
